Measured values: the supplement of paper PMC6555819

Tests used:
Assay in all cases: PBM binding z-score (relative to random genomic background probes); higher = stronger binding; sequences stand for … in GC…GCGATTGACAGCGTAGAATGAAGG
[1] = system: PPARg:RXRa DBDmut IVT, anti-RXR (DBD mutation: RXRa K156A/R161A, NR concentration 270 nM, RXRa partner concentration 90 nM)
How it was run: (§1)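 Ligand-free nuclear receptor dimers were applied to custom Agilent 4×180K protein-binding microarrays whose double-stranded probes carried direct-repeat seeds, single-nucleotide variants, half-site ablations and random human genomic background sequences in 34-nt variable regions. Incubation lasted 1 h. Binding z-scores were computed against the random background probes from regression-normalized fluorescence.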

[2] = system: PPARg:RXRa IVT, anti-PPARg (NR concentration 270 nM, RXRa partner concentration 90 nM)
How it was run: as §1

[3] = system: PPARg DBDmut:RXRa IVT, anti-PPARg (DBD mutation: PPARg1 K132A/R137A, NR concentration 270 nM, RXRa partner concentration 90 nM)
How it was run: as §1

[4] = system: PPARg DBDmut IVT, anti-PPARg (DBD mutation: PPARg1 K132A/R137A, NR concentration 270 nM)
How it was run: as §1

[5] = system: PPARg homodimer (NR concentration 180 nM)
How it was run: as §1

[6] = system: PXR:RXRa (NR concentration 270 nM, RXRa partner concentration 90 nM)
How it was run: as §1

[7] = system: PXR homodimer (NR concentration 270 nM)
How it was run: as §1

[8] = system: RARa:RXR (NR concentration 270 nM, RXRa partner concentration 90 nM)
How it was run: as §1

[9] = system: RARa homodimer (NR concentration 270 nM)
How it was run: as §1

[10] = system: RARb:RXRa (NR concentration 270 nM, RXRa partner concentration 90 nM)
How it was run: as §1

Sequence	PBM binding z-score [1]	PBM binding z-score [2]	PBM binding z-score [3]	PBM binding z-score [4]	PBM binding z-score [5]	PBM binding z-score [6]	PBM binding z-score [7]	PBM binding z-score [8]	PBM binding z-score [9]	PBM binding z-score [10]
CGTCCAAGATCAGAGAGGTCAGTGAATGCCGAGT	0.179	0.0749	-0.351	-0.769	2.69	3.22	2.06	3.09	1.49	2.95
CGTAGCAGGCCAGGGTCACTCAAGCATTTCGCTT	0.638	1.11	-0.725	-1.16	0.494	2.28	-0.189	2.69	-0.182	2.66
CTTACTGGGCCATCAGGTCATTGATATCAACGTT	6.66	6.83	2.49	2.61	1.66	1.94	0.966	2.45	0.185	2.26
ATCTCTGGGTAAAAGTTCAGTGAATCCCGAGGAT	1.87	3.69	1.17	1.44	1.47	2.03	1.5	1.97	0.896	2.59
AATACAGGGACACTAGGCCAGAGTAGGTACGAAT	0.603	1.52	0.579	0.0521	-0.62	-0.635	0.0323	-0.555	-0.036	0.688
TTACCAAGGTGAGCTGAGGTCGGTGATCCAACTC	0.759	1.6	-0.343	-0.369	-0.703	2.47	-0.308	1.19	-0.395	1.52
ACTCGGAGGACAATGGTCAGAGCTACGCCAGTGA	-0.21	-0.421	-1.67	-0.609	-0.576	-0.593	-0.561	-0.488	-0.119	1.23
CCAGGCAGGTGAAAGGTAACTCAGTCTGGTACGC	2.16	3.13	-1.38	-0.814	1.59	0.457	-0.265	1.53	-0.973	1.02
TTACCAAGGTGAAAGTTCGTTGATGCACGCCTTG	1.85	4.23	0.268	0.287	0.78	2.73	1.54	2.73	0.264	2.24
TCTGCTAGGTCAGTCGGTCAGCTAACGAGCTGCC	3.05	3.83	-0.327	-0.109	0.456	-0.00116	-1.21	0.436	-1.08	3.6
CCTACTGGGCCAAGGTCATTAATCAGTCAAAGCA	3.47	4.44	0.31	0.133	2.15	3.16	1.21	3.39	0.145	3.29
CGTCCAAGGTAATAGGAGGTCAGTGAAGACAGAT	0.553	1.63	0.188	-0.16	1.61	2.8	0.938	2.15	1.12	2.23
CCTACTGGGCCAAGATCATTGATCAGTCAAAGCA	3.49	2.81	-0.235	-0.518	-0.385	-0.498	-0.795	-0.319	-0.424	-0.341
GGAACGAGGGTAAGTTGATAGCAGAGTTTGATGG	1.59	0.763	0.619	0.0122	0.193	0.0431	0.405	-0.00911	0.262	0.727
TCTGCTAGGCCAGTTGGTCAGCTAACGAGCTGCC	0.789	0.538	-0.123	-0.684	-2.67	-0.743	-1.82	-0.933	-1.48	0.442
TCTTGTAGATCAATAGAGGTTAATAAAGTGCGCT	1.47	1.13	0.628	0.945	0.295	2.84	0.364	1.63	0.341	0.772
ACTAGATGGTCAGCTGAGGTCACACACAATTCGG	0.982	2.14	1.06	0.428	2.89	5.58	1.53	4.43	1.34	3.75
CAAACTAGATCACAGAGGTCAAAGTCCGTGCGTA	3.96	4.36	1	1.1	4.38	5.76	2.93	6.13	2.65	4.05
CCAACTGGGCCAAAGGTCATTGATTCCAATGCTC	5.49	7	0.378	1.89	3.57	5.33	1.49	6.04	0.958	4.35
GCGACTGGGGCATCAGCTGGTTACCATAACTTAA	3.64	3.01	-1.02	-0.691	-0.402	-0.444	-1.17	-0.536	-1.25	0.475
GATACAGCGTCAGCTAGAGGCCAGAGTATGGAAA	-0.984	-0.61	-2.52	-1.12	-1.09	-0.922	-0.376	-0.685	-1.14	-0.322
ATATGTAGGTTGCATCCGGGTCATTCAGGCTATG	4.33	3.93	1.47	0.927	0.466	2.76	1.85	2.73	0.0936	1.4
CAAACTGGGTCACAGAGGTCAAAGTCCGTGCGTA	7.82	8.76	4.79	4.1	3.96	6.74	9	7.06	0.622	5.21
TCATATAGGTAAAAGGTGAAGGTCGGTGTGGTAA	5.58	5.14	1.14	0.439	1.92	2.15	1.34	3.07	1.51	2.28

Sequence	PBM binding z-score [1]	PBM binding z-score [2]	PBM binding z-score [3]	PBM binding z-score [4]	PBM binding z-score [5]	PBM binding z-score [6]	PBM binding z-score [7]	PBM binding z-score [8]	PBM binding z-score [9]	PBM binding z-score [10]
CCTACCGGGCCAAAAAGGTCATTGATGCCGATAA	-0.0213	1.89	-0.195	-1.09	3.48	5	5.72	5.47	1.6	3.96
CAGACTAGGTCAGGGCCAGTATAGGAGGAACGTT	5.95	6.11	0.269	0.382	0.388	0.0784	-0.249	0.723	-0.255	3.12
AGTTAAAGTTCAGGACGAGGTAACGTAAAGCACG	-0.314	1.18	0.861	1.1	2.09	2.95	1.51	2.66	0.705	4.06
CCCGACAGGTGAGAAGGTAACTCAGCCTCGATTA	0.828	0.811	-0.905	-0.776	0.497	-0.281	-0.233	-0.0407	0.0144	0.749
GATACAGGGTCTAGGCCAGAGTACGCGTATTGAT	-0.37	0.257	-1.76	-0.427	-0.543	-0.687	-0.433	-0.694	-0.222	0.0286
CCTACTGGTCCATTCAGAGGTCATTGATCATATG	0.337	1.32	-0.102	0.307	3.17	4.52	4.29	4.42	1.99	2.89
ATCTCTAGGTGACCAAGTTCAGTGAATGCCGAAC	5.31	4.76	1.66	1.14	0.611	2.17	1.7	0.763	-0.118	1.7
CCTTACGGGGCACGAGGTTATAGCACGACGAGCG	1.87	2.38	0.9	-1.3	0.427	0.836	-0.487	1.6	-0.309	1.9
ACGGACAGGTGATGAAGGTAACTCAGGCTATCAT	0.288	0.365	0.082	0.0676	0.411	0.11	0.211	0.174	0.939	0.745
ACTTACGGGTCAAAGAGGTTATAGCACGCGTATA	3.17	3.85	1.03	1.26	3.6	4.91	2.73	4.84	1.4	3.99
CGTCAAAGTTCAACTAAGGTAACGTGAAGCACGC	0.871	2.2	0.717	0.859	3.36	5.76	4.5	4.34	2.47	5.26
CCTGCTAGGTCAATGGTCAGCCAAAGCAGCTCGC	4.18	3.97	-0.884	-0.321	1.16	0.76	-0.543	1.52	-0.219	3.77
TATCCTAGGTCATTCAGGGGCCAGTATAGAAAGC	4.17	4.85	1.68	2.21	3.21	3.08	0.861	3.84	1.26	4.08
TATTGTAGATCAAGCAGGTTAAGAAAGCCTGAGT	0.302	1.02	0.542	0.816	0.0743	0.218	-0.248	0.378	0.348	-0.0192
AGAATGAGGTTCAGATCAGGGAAACAGAATACAT	-0.151	0.433	1.08	0.118	0.165	0.507	0.222	1.41	0.488	0.706
ATCGAAAGGTCGAAGGTGAGTATTCCCACCCGAA	0.38	2.13	0.944	0.361	2.58	2.89	-0.082	4.32	0.118	3.64
CCTATTAGTTGACCATAAGGGAAACCGAAGCTCG	0.672	0.217	0.925	1.02	2.22	0.326	0.761	0.517	2.53	0.497
CCGAGTAGGTTAAGGGGCATTCAGGCAACGGTGA	3.63	4.08	-0.405	-0.995	0.976	0.49	0.0402	1.39	0.293	1.51
GCTATTAGTTGAAAGCGCAACCGAATGATTCTCG	0.316	-0.176	-0.265	-0.6	0.252	-0.405	-0.357	-0.564	-0.0512	-0.343
TCATCTAGGTAAACAGGTGAAAGTCCGTAAGTTA	4.8	5.11	1.31	1.14	0.609	0.409	0.487	0.888	0.849	0.534
TCATATAGGTAAAAGGTGAAAGCCGGTGTGGTAA	5.44	4.98	0.678	1.17	1.42	1.58	0.293	2.92	0.942	1.95
CAAACTAGGTCAAGGTCAGAGTCGGTTTGTGCCA	8.39	8.85	4.94	5.19	4.13	4.13	1.18	4.4	2.46	5.06
GATACAGGGTCAGGGCCAGAGTACGCGTATTGAT	1.35	2.69	-0.0398	-0.619	1.64	2.28	0.125	3.24	0.471	3.82
CCTAGTTGGTCAGGAGGTCACACAACGGATATGA	1.95	3.66	0.747	0.329	3.64	4.16	1.53	4.94	2.05	3.63
